Source: publication PMC11062922 (Nature Chemical Biology, 2023)
Where two headings read alike, the source gives them in different places.

How the values were obtained:
Design in all cases: species or system human, MV4-11 + K-562 + COLO205 + SK-N-BE2 + OVCAR-8
ABL1 = details: read-out: apparent Kd, n = 1
ABL2 = details: read-out: apparent Kd, n = 1
AURKB = details: read-out: apparent Kd, n = 1
BTK = details: read-out: apparent Kd, n = 1
CDC42BPB = details: read-out: apparent Kd, n = 1
EPHB1 = details: read-out: apparent Kd, n = 1
LCK = details: read-out: apparent Kd, n = 1
NUAK2 = details: read-out: apparent Kd, n = 1
PAK6 = details: read-out: apparent Kd, n = 1
RPS6KB1 = details: read-out: apparent Kd, compound concentrations: 100 nM and 1000 nM (sheet 'Samples'), n = 1
ACVR1B = details: read-out: apparent Kd, n = 1
PTK6 = details: read-out: apparent Kd, n = 1
RPS6KA3 = details: read-out: apparent Kd, n = 1
TTK = details: read-out: apparent Kd; compound concentrations:100 nM and 1000 nM (sheet 'Samples'); n = 1
CIT = details: read-out: apparent Kd, n = 1
MAPK14 = details: read-out: apparent Kd, n = 1
MAP3K11 = details: read-out: apparent Kd, n = 1
PKN2 = details: read-out: apparent Kd, n = 1
PRKCA = details: read-out: apparent Kd, n = 1
[1] = compound concentrations:100 nM and 1000 nM (sheet 'Samples')

In the case of `CN(c1ccc(NC(=O)Nc2cccc(Cl)c2)cc1)c1ccnc(N)n1.Cl` [GW830707A], the potency estimated from few doses (ABL1; compound concentrations: 100 nM and 1000 nM (sheet 'Samples'), CATDS: 1.69612830125371E-2) is reported as 90.3 nM, the potency estimated from few doses (ABL2; compound concentrations: 100 nM and 1000 nM (sheet 'Samples'), CATDS: 3.1249349132144801E-2) is reported as 18.9 nM and the potency estimated from few doses (AURKB; compound concentrations: 100 nM and 1000 nM (sheet 'Samples'), CATDS: 1.11325754696811E-2) is reported as 1010 nM. For the same compound, the potency estimated from few doses (BTK; compound concentrations: 100 nM and 1000 nM (sheet 'Samples'), CATDS: 1.93862363831281E-2) was 58.1 nM, the potency estimated from few doses (CDC42BPB; compound concentrations: 100 nM and 1000 nM (sheet 'Samples'), CATDS: 1.55962433330884E-2) was 126 nM and the potency estimated from few doses (EPHB1; compound concentrations: 100 nM and 1000 nM (sheet 'Samples'), CATDS: 2.4630351484746099E-2) was 31.2 nM. It also gave a potency estimated from few doses (LCK; compound concentrations: 100 nM and 1000 nM (sheet 'Samples'), CATDS: 1.1469376819807401E-2) of 788 nM, a potency estimated from few doses (NUAK2; compound concentrations: 100 nM and 1000 nM (sheet 'Samples'), CATDS: 1.08459098062964E-2) of 1270 nM and a potency estimated from few doses (PAK6; compound concentrations: 100 nM and 1000 nM (sheet 'Samples'), CATDS: 1.07398015427933E-2) of 1390 nM. The potency estimated from few doses (RPS6KB1; CATDS: 1.09553659906664E-2) was 1160 nM.
Compound `CNC(=O)c1ccccc1Nc1nc(Nc2ccc(N3CCOCC3)cc2)ncc1Cl.Cl` [GSK1576028A] has a potency estimated from few doses (ABL1; [1]) of 1640 nM, a potency estimated from few doses (ACVR1B; [1]) of 243 nM and a potency estimated from few doses (AURKB; [1]) of 55 nM. The potency estimated from few doses (BTK; [1]) was 256 nM, the potency estimated from few doses (LCK; [1]) was 234 nM and the potency estimated from few doses (NUAK2; [1]) was 1370 nM. It also gave a potency estimated from few doses (PTK6; [1]) of 297 nM, a potency estimated from few doses (RPS6KA3; [1]) of 549 nM and a potency estimated from few doses (TTK) of 2100 nM.
Work on `Fc1ccc(-c2c(-c3ccncc3)[nH]c3cccnc23)cc1` [RO1153853-000] yielded a potency estimated from few doses (ACVR1B; compound concentrations: 100 nM and 1000 nM (sheet 'Samples'), CATDS: 6.54692284622726E-2) of 700 nM, a potency estimated from few doses (CIT; compound concentrations: 100 nM and 1000 nM (sheet 'Samples'), CATDS: 4.9233992215081297E-2) of 1750 nM and a potency estimated from few doses (MAPK14; compound concentrations: 100 nM and 1000 nM (sheet 'Samples'), CATDS: 9.4137479402045199E-2) of 308 nM.
`NCCNS(=O)(=O)c1ccc(-c2ccnc3[nH]ccc23)cc1` [GSK977617A] was tested, and the potency estimated from few doses (ABL1; [1]) was 681 nM, the potency estimated from few doses (ABL2; [1]) was 277 nM and the potency estimated from few doses (BTK; [1]) was 642 nM. The potency estimated from few doses (CDC42BPB; [1]) was 1700 nM, the potency estimated from few doses (EPHB1; [1]) was 463 nM and the potency estimated from few doses (LCK; [1]) was 515 nM. The potency estimated from few doses (MAP3K11; [1]) was 1370 nM, the potency estimated from few doses (PAK6; [1]) was 1310 nM and the potency estimated from few doses (PKN2; [1]) was 1190 nM. The potency estimated from few doses (PRKCA; [1]) was 1270 nM.
`Cc1ccc2c(-c3ccncc3)c(-c3ccc(F)cc3)nn2c1.Cl` [GW461484A] was tested, and the potency estimated from few doses (ABL1; [1]) was 1220 nM, the potency estimated from few doses (ABL2; [1]) was 571 nM and the potency estimated from few doses (ACVR1B; [1]) was 696 nM. It also gave a potency estimated from few doses (BTK; [1]) of 801 nM, a potency estimated from few doses (CIT; [1]) of 2120 nM and a potency estimated from few doses (EPHB1; [1]) of 384 nM. The potency estimated from few doses (LCK; [1]) was 730 nM, the potency estimated from few doses (MAPK14; [1]) was 465 nM and the potency estimated from few doses (PTK6; [1]) was 871 nM. It also gave a potency estimated from few doses (RPS6KA3; [1]) of 1950 nM.
Work on `Cc1cccc(-c2nc(Nc3ccncc3)c3sccc3n2)n1` [GW869641X] yielded a potency estimated from few doses (ACVR1B; [1]) of 0.703 nM and a potency estimated from few doses (CIT; [1]) of 1100 nM.
With `CN(c1ccc(NC(=O)N2CCN(CCCN3CCOCC3)CC2)cc1)c1ccnc(Nc2ccc(CS(C)(=O)=O)cc2)n1.Cl` [GW830899A] the potency estimated from few doses (ABL1; compound concentrations: 100 nM and 1000 nM (sheet 'Samples'), CATDS: 2.13093198764688E-2) was 1300 nM, the potency estimated from few doses (MAP3K11; compound concentrations: 100 nM and 1000 nM (sheet 'Samples'), CATDS: 1.83131031951747E-2) was 1980 nM and the potency estimated from few doses (MAPK14; compound concentrations: 100 nM and 1000 nM (sheet 'Samples'), CATDS: 2.4950407737396499E-2) was 905 nM.
For `Cc1cccc(Nc2nc(N[C@H]3CCCC[C@H]3N)ncc2C(N)=O)c1.Cl` [GSK986310C], the potency estimated from few doses (MAP3K11; [1]) was 1800 nM and the potency estimated from few doses (PRKCA; [1]) was 1130 nM.
In the case of `CCn1c(-c2nonc2N)nc2c(C#CCN)ncc(OCCCN)c21.O=C(O)C(F)(F)F` [GSK561866B], the potency estimated from few doses (PKN2; compound concentrations: 100 nM and 1000 nM (sheet 'Samples'), CATDS: 7.8850535448236003E-2) is reported as 1510 nM and the potency estimated from few doses (RPS6KB1; CATDS: 9.0745453411211097E-2) is reported as 699 nM.
Compound `COc1ccc(Nc2ncc(C#N)c(Nc3ccccc3C(N)=O)n2)cc1N1CCN(C)CC1.Cl` [GSK1558669A] has a potency estimated from few doses (ABL1; compound concentrations: 100 nM and 1000 nM (sheet 'Samples'), CATDS: 1.2086196789939699E-2) of 112 nM, a potency estimated from few doses (ABL2; compound concentrations: 100 nM and 1000 nM (sheet 'Samples'), CATDS: 8.4087803089845196E-3) of 334 nM and a potency estimated from few doses (AURKB; compound concentrations: 100 nM and 1000 nM (sheet 'Samples'), CATDS: 1.8083134151289901E-2) of 45.1 nM. The potency estimated from few doses (BTK; compound concentrations: 100 nM and 1000 nM (sheet 'Samples'), CATDS: 6.7250041234510503E-3) was 871 nM, the potency estimated from few doses (LCK; compound concentrations: 100 nM and 1000 nM (sheet 'Samples'), CATDS: 1.44418733031309E-2) was 72.7 nM and the potency estimated from few doses (MAP3K11; compound concentrations: 100 nM and 1000 nM (sheet 'Samples'), CATDS: 2.8050644020512099E-2) was 20.5 nM. The potency estimated from few doses (NUAK2; compound concentrations: 100 nM and 1000 nM (sheet 'Samples'), CATDS: 2.1181549202491899E-2) was 33.3 nM, the potency estimated from few doses (PRKCA; compound concentrations: 100 nM and 1000 nM (sheet 'Samples'), CATDS: 6.3313527827085804E-3) was 1220 nM and the potency estimated from few doses (PTK6; compound concentrations: 100 nM and 1000 nM (sheet 'Samples'), CATDS: 1.8195014804837699E-2) was 44.6 nM. For the same compound, the potency estimated from few doses (RPS6KA3; compound concentrations: 100 nM and 1000 nM (sheet 'Samples'), CATDS: 1.2141837427484699E-2) was 110 nM and the potency estimated from few doses (RPS6KB1; CATDS: 6.0370811384274602E-3) was 1680 nM.
Work on `CC(C)N1CCC(n2cnc(-c3ccc(F)cc3)c2-c2ccnc(N)n2)CC1` [SB-223132] yielded a potency estimated from few doses (ABL1; [1]) of 1110 nM, a potency estimated from few doses (ABL2; [1]) of 723 nM and a potency estimated from few doses (BTK; [1]) of 842 nM. For the same compound, the potency estimated from few doses (CIT; [1]) was 886 nM, the potency estimated from few doses (EPHB1; [1]) was 656 nM and the potency estimated from few doses (LCK; [1]) was 880 nM. The potency estimated from few doses (MAPK14; compound concentrations: 100 nM and 1000 nM (sheet 'Samples'), CATDS: 8.3649714811029202E-2) was 40 nM and the potency estimated from few doses (PTK6; [1]) was 1390 nM.
